HTR5A inv ctr = counter-screen for OPRM1-OPRD1 inverse agonists: human HTR5A inverse agonism. P47898. HTR5A cell line, luminescence. inhibition, % at 9.3 µM. 340,000 compounds, 0.083% hits. AID 504634; in the data active = inhibition mostly above about 23%, no sharp cut-off; inactive = mostly below about 18%;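 note: 0% = cells with DMSO and 100% = no-cell wells with DMSO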
Target sequence (P47898 whole entry, looked up): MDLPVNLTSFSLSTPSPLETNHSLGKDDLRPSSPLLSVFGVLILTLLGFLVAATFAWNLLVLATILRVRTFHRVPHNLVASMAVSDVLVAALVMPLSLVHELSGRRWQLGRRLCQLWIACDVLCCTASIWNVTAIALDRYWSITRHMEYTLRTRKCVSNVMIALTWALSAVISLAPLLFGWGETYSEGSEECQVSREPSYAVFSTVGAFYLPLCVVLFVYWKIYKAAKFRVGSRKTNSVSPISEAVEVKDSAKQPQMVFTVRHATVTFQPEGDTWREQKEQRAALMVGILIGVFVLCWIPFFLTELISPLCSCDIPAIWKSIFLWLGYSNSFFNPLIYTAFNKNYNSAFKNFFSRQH
MOR-DOR inv ag = mu-delta opioid heterodimer inverse agonism. P35372+P41143. cell-based MOR-DOR heterodimer luminescence. inhibition, % at 9.3 µM. 340,000 compounds, 0.21% hits; in the data active = inhibition above about 22%, passing the limit was not always enough;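 note: 0% = cells with DMSO and 100% = wells without cells with DMSO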
HTR5A ag = HTR5A agonism, opioid heterodimer counter-screen. P47898. HTR5A agonist assay, luminescence, cell-based. activation, % at 9.3 µM. 340,000 compounds, 0.61% hits. AID 504692; in the data active = activation mostly above about 9.5%, no sharp cut-off; inactive = mostly below about 7.6%;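 note: 0% = cells with vehicle only and 100% = reference agonist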
OPRM1-OPRD1 ag = OPRM1-OPRD1 heterodimerization agonism. P35372+P41143. cells, luminescence. activation, % at 9.3 µM. 340,000 compounds, 0.3% hits. AID 504326;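 note: 0% = vehicle-treated cells and 100% = reference agonist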
OPRM1-D1 ag cf = confirmation of human OPRM1-OPRD1 heterodimerization agonists; 830 compounds, 45% hits; activation, % at 9.3 µM; shares compounds with OPRM1-OPRD1 ag; cells, MOR-DOR heterodimerization, luminescence complementation;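 note: 0% = vehicle-treated cells and 100% = reference agonist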
HTR5A ag counter = HTR5A agonism, opioid heterodimer counter-screen; activation, % at 9.3 µM; 830 compounds, 8% hits; AID 504905; HTR5A agonist counterscreen, cell luminescence; shares compounds with OPRM1-OPRD1 ag; in the data active = activation above about 17%;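 note: 0% = vehicle-treated cells and 100% = reference agonist response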
OPRM1-D1 inv cf = OPRM1-OPRD1 heterodimer inverse agonism, confirmation; inhibition, % at 9.3 µM; AID 504900; 580 compounds, 20% hits; cells expressing OPRM1/OPRD1 heterodimer, luminescence; shares compounds with MOR-DOR inv ag; in the data active = inhibition above about 32%;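 note: 0% = cells with DMSO and 100% = wells lacking cells with DMSO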
HTR5A inv count = inverse agonist of human HTR5A in OPRM1-OPRD1 counter-screen; 580 tested, under 10 active; HTR5A-expressing cells, luminescence, inverse agonism; inhibition, % at 9.3 µM; AID 504914; shares compounds with MOR-DOR inv ag; call rule not given here;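 note: 0% = cells with DMSO and 100% = no-cell wells with DMSO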
Starred values were filed as active, the others as inactive; i = inactive; x = no result shown; ! = not confirmed by another sample. Hits are enriched below; roughly 1.1% of the tested compounds scored in any of these assays. Cut-off read from the data, not from the text of the source, unless noted: active = activation above about 18%; inactive = the rest.

SMILES	HTR5A inv ctr	MOR-DOR inv ag	HTR5A ag	OPRM1-OPRD1 ag	OPRM1-D1 ag cf	HTR5A ag counter	others
COc1ccc(C2=NN(CN3C(=O)C(=O)c4ccccc43)C(c3ccc(C)cc3)C2)cc1 (configuration not stated)	7	47*	-2	-9	x	x	OPRM1-D1 inv cf=16;HTR5A inv count=8
O=C(CSc1ccc2c(c1)OCCO2)Nc1ccc(Cl)cn1	1	-5	0	1	x	x
O=C(c1ccco1)N1CCN(C(=O)C2CC(=O)N(c3ccc(Cl)cc3)C2)CC1 (configuration not stated)	8	-3	-3	0	x	x
Cc1ccc(C(=O)COC(=O)c2cnccn2)cc1[N+](=O)[O-]	19*	54*	-7	-11	x	x	OPRM1-D1 inv cf=33*;HTR5A inv count=17
Cc1cc(C)c2nc(Cl)c(C3NC(=O)c4ccccc4N3)cc2c1 (configuration not stated)	25	-2	0	0	x	x
NC(=O)CSc1nnc(-c2ccco2)n1-c1ccccc1	10	9	-3	-2	x	x
COC(=O)CCCNC(=O)c1ccc(OC2CCN(CCc3ccccc3)CC2)cc1	2	-260	-2	38*	35*	-1
Cn1cnc([N+](=O)[O-])c1Sc1ncccc1N	29*	46*	-12	-9	x	x	OPRM1-D1 inv cf=-4;HTR5A inv count=17
O=C1Nc2ccccc2C1=Nc1ccccc1-c1ccccc1	28	62*	-7	-14	x	x	OPRM1-D1 inv cf=-219;HTR5A inv count=-20
Cc1c(C(=O)NC(=S)Nc2cccnc2)cccc1[N+](=O)[O-]	31	35*	0	-7	x	x	OPRM1-D1 inv cf=-201;HTR5A inv count=-39
CC(C)[C@@H](N)C(=O)NC[C@H]1O[C@@H](n2cnc3c(N)ncnc32)[C@H](O)[C@@H]1O	-2	14	1	-3	x	x
CNS(=O)(=O)c1cccc(C(=O)OCC(=O)c2ccc(S(=O)(=O)N3CCCCC3)cc2)c1	13	53*	-5	-10	x	x	OPRM1-D1 inv cf=24;HTR5A inv count=18
CCN(c1ccccc1)S(=O)(=O)c1cccc(C(=O)NCC2(N(C)C)CCCCC2)c1	3	-14	-1	3	x	x
Cc1ccc(N=C2C(=O)Nc3ccccc32)cc1C	22	43*	-2	-8	x	x	OPRM1-D1 inv cf=i;HTR5A inv count=-26
Cc1ccc2c(c1)C(=O)C(=O)N2CC(=O)Nc1ccc(N2CCOCC2)cc1	8	32*	-3	-6	x	x	OPRM1-D1 inv cf=37*;HTR5A inv count=2
O=C(NCCc1ccccc1)C(c1cccs1)N(C(=O)c1csnn1)C1CC1 (configuration not stated)	5	11	-2	-2	x	x
Cc1nnc(SC(C)C(=O)NCC2CCCO2)s1 (configuration not stated)	13	1	0	0	x	x
O=C1CCCC/C=C\C[C@H](CC(=O)N(CCO)Cc2ccccc2)C(=O)N[C@@H](c2ccccc2)CO1	-3	7	3	-1	x	x
Cc1ccc(NC(=S)N(CCCN(C)C)Cc2cc3cc4c(cc3[nH]c2=O)OCO4)cc1	-22	-14	9	3	x	x
CCOc1ccc2nc(NC3=NC(c4ccc(OC)cc4)CC(=O)N3)nc(C)c2c1 (configuration not stated)	-25	-77	6	13	x	x
CC(C)c1ccc(NC(=O)C2C3C=CC4(O3)C2C(=O)N(CCCN2CCCCC2)C4C(=O)NC2CCCCC2)cc1 (configuration not stated)	-8	-212	3	26*	-1	-8
Cc1ccc(NC(=O)c2nnn(CC(=O)Nc3ccc4c(c3)OCO4)c2N)cc1C	-29	-116	8	23*	9	4
COc1cccc(-c2nnc(NC(=O)c3ccc(Cl)s3)o2)c1	-31	-117	11	20*	2	-1
CCOc1cc(C2c3c(oc4ccccc4c3=O)C(=O)N2c2nccs2)ccc1O (configuration not stated)	-32	-125	-4	24*	1	2
COc1ccc(NC(=O)N2CCCC(c3nc(-c4ccc(OC)cc4)no3)C2)cc1 (configuration not stated)	0	1	0	0	x	x
SMILES	HTR5A inv ctr	MOR-DOR inv ag	HTR5A ag	OPRM1-OPRD1 ag	OPRM1-D1 ag cf	HTR5A ag counter	others
O=C(CSc1nc2c([nH]c3ccccc32)c(=O)n1-c1ccccc1)NCC1CCCO1 (configuration not stated)	29	51*	-15	-9	x	x	OPRM1-D1 inv cf=22;HTR5A inv count=-9
Cc1ccc(Cl)c2c1NC(=O)C2(O)CC(=O)c1ccccc1O (configuration not stated)	27	80*	-4	-15	x	x	OPRM1-D1 inv cf=75*;HTR5A inv count=-9
COc1ccc(-c2nc(CN3CCC(C(=O)NC4CCCC4)CC3)c(C)o2)cc1OC	1	i	0	110*	18*	1
O=C1C2=C(c3ccccc31)[N+](=O)C1CCCCC1N2[O-] (configuration not stated)	17	56*	2	-13	x	x	OPRM1-D1 inv cf=3;HTR5A inv count=2
COc1ccc(S(=O)(=O)N(Cc2ccccc2)Cc2nc3ccccc3c(=O)[nH]2)cc1	-6	-12	0	3	x	x
CC(C)Nc1nnc(SCC(=O)c2c(N)n(Cc3ccccc3)c(=O)n(C)c2=O)s1	0	16	0	-3	x	x
C#CCOCCOCCOCCNc1nc(N2CCN(C(=O)CCCCCCCCCCNC(=O)[C@H]([C@@H](C)CC)n3cc(CCCCCN)nn3)CC2)nc(N2CCN(C(=O)CCCCCCCCCCNC(=O)[C@@H]([C@H](C)O)n3cc(C)nn3)CC2)n1	-21	-49	3	9	x	x
CCN(CC)C(=O)Cn1c(=O)n(Cc2ccc(F)cc2)c(=O)c2sccc21	10	9	-3	-2	x	x
CN(C)C(CNC(=O)Cc1cccc(C(F)(F)F)c1)c1ccccc1 (configuration not stated)	-5	i	2	249*	252*	1
COc1cccc(N2CCN(c3ncnc4c3[nH]c3ccc(F)cc34)CC2C)c1 (configuration not stated)	-25	-256	15*	43*	-4	-8
COC(=O)c1cn(NC(=O)Cn2nc([N+](=O)[O-])c(Cl)c2C)c(=O)c2ccccc12	5	0	6	0	x	x
CCN(CC)c1c([N+](=O)[O-])c(=O)n(C)c2ccccc12	-5	-5	2	1	x	x
CC1CCCC(C)N1C(=O)CSc1nnc(-c2ccco2)n1C (configuration not stated)	0	14	0	-3	x	x
CCOc1[nH]c(/N=C/c2ccco2)c(C#N)c1C#N	-5	3	2	0	x	x
OCC1(CC2CCCCO2)CCN(Cc2ccccc2-c2ccco2)CC1 (configuration not stated)	4	i	-1	96*	136*	3
COc1ccc(NC(=S)Nc2nc(CC(=O)Nc3ccccc3OC)cs2)cc1	26	36*	-1	-7	x	x	OPRM1-D1 inv cf=-11;HTR5A inv count=11
O=C(CCC(=O)OCC(=O)c1cccc([N+](=O)[O-])c1)NC1CCCCC1	-19	62*	-5	-12	x	x	OPRM1-D1 inv cf=-22;HTR5A inv count=10
COc1cc(/C=C/C(=O)c2ccc(C)c([N+](=O)[O-])c2)cc(OC)c1O	19	20*	-6	-4	x	x	OPRM1-D1 inv cf=-9;HTR5A inv count=17
COc1ccc(C(O)CNc2ccc(C)cc2)cc1 (configuration not stated)	-32	-1	6	0	x	x
Cc1cc(=O)oc2cc(NC(=O)C3COc4ccccc4O3)ccc12 (configuration not stated)	-1	-122	1	20*	39*	14
O=c1c2cc(Cl)ccc2[nH]c(=S)n1Cc1ccccn1	23	72*	-9	-12	x	x	OPRM1-D1 inv cf=55*;HTR5A inv count=10
